An excerpt weighted towards active compounds, which were near 0.68% of everything screened.
Mtb hypoxia rep = Mtb hypoxia fluorescent reporter inhibition. fluorescence inhibition, % (no concentration beside the values). 300,000 tested, 0.1% active. M. tuberculosis hypoxia-regulated fluorescent reporter, fluorescence; in the data active = fluorescence inhibition mostly above about 23%, no sharp cut-off; inactive = mostly below about 17%
Sa ugtP lethal = compounds lethal to S. aureus RN4220 ugtP deletion mutant; 330,000 tested, 0.54% active; growth inhibition, % (no concentration beside the values); OD600 growth, 16 h; AID 1259309; in the data active = growth inhibition above about 68%
Sa RN4220 lethal = kills Staphylococcus aureus RN4220 | AID 1259311 | 330,000 tested, 0.33% active | S. aureus RN4220 growth, OD600, 16 h | inhibition, % (no concentration beside the values); in the data active = inhibition above about 85%
Each line names hits and unclear results; the compound was inactive in the other large screens.

CCCCOc1ccc(C(=O)N2CCC(C)CC2)cc1	none
Cc1ccc2nc(/C(C#N)=C\c3ccc([N+](=O)[O-])o3)[nH]c2c1	Sa ugtP lethal 98.7, Sa RN4220 lethal 99.5 (not shown: Mtb hypoxia rep)
Cn1c2ccccc2c(=O)c2ccc(C#Cc3ccc(N)cc3)cc21	none
CN1CCN(CCCNc2nc3ccccc3c3nc(-c4ccccc4)nn23)CC1	none
CCN(CC)CCCNc1nc2ccccc2c2nc(-c3ccncc3)nn12	Mtb hypoxia rep 50
CC1(C)SC2C(C(=O)OCc3ccccc3)NC(=O)N2C1C(=O)OCc1ccccc1 (stereo not given)	none
Clc1ccc2c(c1)c1ccccc1n2CN1CCOCC1	none (not shown: Mtb hypoxia rep)
COc1ccc(Nc2nc(-c3ccccc3)nc3ccccc23)cc1	Sa ugtP lethal 94.8
COc1ccc(/C=C\C(=O)c2c(O)ccc3c(C)cc(=O)oc23)cc1	Sa ugtP lethal 87.1 (no result: Mtb hypoxia rep)
CCN(CC)CCCNc1nc2cc(OC)c(OC)cc2c2nc(-c3cccnc3)nn12	Mtb hypoxia rep 39
Cc1sc(NC(=O)C=Cc2ccco2)c(C(=O)OC(C)C)c1C	none
CCC(C)Sc1ccc(C2N[C@@](CC(C)C)(C(=O)OC)C3C(=O)N(CC)C(=O)C23)cc1 (stereo not given in full)	none
CCCOc1c(Cl)cc(C=NO)cc1OCC	Sa ugtP lethal 93 (no result: Mtb hypoxia rep)
Oc1c(C(c2ccccc2Cl)N2CCCC2)ccc2cccnc12 (stereo not given)	none
COC(=O)C1=C(C(=O)OC)C2Nc3ccccc3[C@@]23CC(C(=O)OC)N(C(=O)NC2CCCCC2)C3=N1 (stereo not given in full)	none
COc1ccc(C2C=C(C(=O)O)OC(OCCCCO)C2)cc1 (stereo not given)	none
CCOC(=O)C1C2COc3ccc(OC)cc3C2N2C(=O)CN(Cc3ccc(Cl)cc3)C(=O)[C@@]12C (stereo not given in full)	none
COC1=C(C)C(=O)O[C@]12C(=O)C(C)=C1CCCCN3C(C4CC(C)C(=O)O4)CC[C@]132 (stereo not given in full)	none
COc1cc(N=Nc2ccc3ccccc3c2)ccc1O	Sa ugtP lethal 93.7
O=C(COC(=O)c1ccc([N+](=O)[O-])o1)Nc1ccc(F)cc1	Mtb hypoxia rep 35
COc1ccc(C#Cc2c(C=O)n(C)c3ccccc23)cc1	Sa ugtP lethal 100
O=C(O)CCCN1C(=O)/C(=C\c2ccco2)SC1=S	none
Cc1ccc(C(=O)c2ccccc2C(=O)O)c(O)c1	none
COc1ccc2c3c(cccc13)C(=O)N(O)C2=O	none
COc1cc(OC)nc(N=CN(C)C)n1	none
N#CC1(Nc2ccccc2)C(=O)Nc2ccccc21 (stereo not given)	Mtb hypoxia rep 56
CN(C)CCCN(C(=O)c1ccc(S(=O)(=O)N(C)C2CCCCC2)cc1)c1nc2ccc(F)cc2s1	none
COc1cc2c(cc1Cl)C(=CCCN(C)C)c1ccccc1S2	none
NS(=O)(=O)c1ccc(N=Nc2c(O)ccc3ccccc23)cc1	none
COc1ccc(C(=O)/C=C2/C(=O)Nc3ccccc32)cc1	Sa ugtP lethal 99, Sa RN4220 lethal 97
FC(F)(F)c1ccc(CN2CC3C(c4ccc(C(F)(F)F)cc4)C4(c5cccnc5)CC3(C4)C2c2ccccc2)cc1 (stereo not given)	none
CCOC(=O)c1c(-c2ccccc2)oc2ccc(OCC)cc12	none
COC(=O)CC1c2ccccc2S(=O)(=O)N1Cc1ccc(OC)cc1 (stereo not given)	none
Cn1c(C=O)c(C#Cc2ccccc2)c2ccccc21	Sa ugtP lethal 100
CCOC(=O)C(C(=O)OCC)c1cc(Br)c2noc3c2c1C(=O)c1ccccc1-3	none
CC(=O)OCCNc1cc(N2CCN(C)CC2)c2noc3c2c1C(=O)c1ccccc1-3	Mtb hypoxia rep 53.8
CCCCCCCCCCCCCCCC[N+](C)(C)CC	Sa ugtP lethal 100.1, Sa RN4220 lethal 99.8
Cc1nc(SCC(=O)NCc2ccc3c(c2)OCO3)nc(C)c1C	Mtb hypoxia rep 23
CN(C)c1ccc(C=NN2C(=S)SC(C)(C)C2N(O)C(=O)Nc2ccc([N+](=O)[O-])cc2)cc1 (stereo not given)	none (no result: Mtb hypoxia rep)
CCCN(CC(=O)Nc1cc(Cl)cc(Cl)c1)CC(=O)Nc1ccc(F)c(F)c1F	Sa ugtP lethal 91, Sa RN4220 lethal 89
CC1CCN(c2nc(/C=C/c3ccccc3)nc3ccccc23)CC1	none
Cc1nc2ccccn2c1C(O)=C1C(=O)C(=O)N(CCCn2ccnc2)C1c1ccncc1 (stereo not given)	none
Cc1[nH]n2c(=O)cc(C(C)(C)C)nc2c1-c1ccccc1	Sa ugtP lethal 95.8
O=C(Cn1nnc2ccccc21)NN=Cc1ccco1	none
CCOc1ccc(/C=C/C(=O)c2c(O)cc(C)oc2=O)cc1	none
CN(Cc1ccccc1)C(=O)c1[nH]cnc1C(=O)NC(CCCCNC(=O)OC(C)(C)C)C(=O)OC(C)(C)C (stereo not given)	none
O=C1CCN(CCCc2ccccc2)CCN1C(CO)Cc1ccccc1 (stereo not given)	none
O=C(CC1CC=CCCCC(=O)OCC2CCCN2C1=O)NC(CO)Cc1ccccc1 (stereo not given)	none
COc1ccc(C2C(=C(O)c3ccccc3)C(=O)C(=O)N2c2ncccn2)cc1OC (stereo not given)	none
COc1cccc(Nc2nc(-c3cccs3)nc3ccccc23)c1	none
Clc1ccc(C[n+]2csc3ccccc32)cc1	Sa ugtP lethal 99.9, Sa RN4220 lethal 87.1
Nc1cc(N)nc(SCC(=O)NCc2ccc3c(c2)OCO3)n1	none
CCC1=C(OC(=O)N(CC)CC)N2C(=O)OC(=NCC(=O)OC)[C@]2(Cc2ccccc2)C2C1=CCC1C(=O)N(c3ccccc3)C(=O)C12 (stereo not given in full)	none
CC(=O)c1c(N2CCOCC2)nc2ccc(Br)cc2c1-c1ccccc1	Sa ugtP lethal 85.1
CC(=O)n1cc(C2C=C(C(=O)N3CCN(Cc4ccc5c(c4)OCO5)CC3)OC(OCc3ccc(CO)cc3)C2)c2ccccc21 (stereo not given)	none
Cc1ccc(C(=O)CC(=O)c2cccc(F)c2)c(O)c1	Sa ugtP lethal 94.2, Sa RN4220 lethal 88.2
Cc1ccc(-c2c[n+](Cc3ccc(Cl)cc3)c3n2CCC3)cc1	none
CCOc1cc(C=NO)cc(Cl)c1OC	none (no result: Mtb hypoxia rep)

Assay outcomes as filed in PubChem BioAssay.
